# Laboratory results: PubChem BioAssay
# Test system: Human papillomavirus type 1a protein E7 (residues 44-93)
# Test: HPV1a E7 fragment binders on microarrays, primary screen, biochemical, small-molecule microarray, residues 44-93, 635 nm fluorescence (AID 1108);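 also: E7 fragment applied at 1 µg/mL in TBST for 1 h at 4 C; score combines spot fluorescence with its signal to noise ratio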
# Conditions: small-molecule microarray binding, fluorescence 635 nm; higher = more signal
row,Compound,composite z-score
1,CC(CO)N1C(=O)[C@@H]2[C@H]3C(=O)OCC=C[C@H]3OC23C=CCN(CCN2CCOCC2)C(=O)[C@@H]13 (stereo partly specified),-0.186
2,C=C(COC)C(=O)CC[C@@H](OC(=O)c1cccnc1)c1ccc(OCCO)cc1,0.757
3,COC(=O)[C@@]1(Cc2ccc(OC)cc2)[C@H]2c3cc(C(=O)N4CCCC4)n(Cc4cccc5ccccc45)c3C[C@H]2CN1C(=O)c1ccccc1,0.764
4,CC(C)(C)OC(=O)CC[C@@]1(C(=O)NCc2ccccc2)N=C(c2ccc(OCCCO)cc2)O[C@@H]1c1ccccc1N=[N+]=[N-],0.912
5,C=CC[C@@]1(C(=O)N2CCOCC2)N=C(c2ccc(OCCCO)cc2)O[C@@H]1c1ccccc1CN=[N+]=[N-],1.44
6,COC(=O)[C@@]1(Cc2ccc(F)cc2)[C@H]2c3cc(C(=O)N4CCCC4)n(CCc4ccc(O)c(O)c4)c3C[C@H]2CN1C(=O)c1ccccc1,-0.369
7,CCOC(=O)C[C@H]1[C@H](OC(=O)c2cc3ccccc3oc2=O)[C@@H](NC(=O)c2ccc(-c3ccccc3)cc2)c2cc(OCCCO)ccc2N1C(=O)c1ccc2ccccc2n1,1.38
8,COc1ccc([Si](C)(C)[C@H]2[C@H](CCn3cc([C@H](O)c4ccccc4)nn3)O[C@@]3(C(=O)N(Cc4ccc(N5C(=O)c6cccc7cccc5c67)cc4)c4ccccc43)[C@@H]2C)cc1,0.0891
9,C[C@@H]1NC(=O)[C@@]23C(=O)N[C@@H](Cc4ccccc4)C2[C@H](C)[C@@]2(C)O[C@H]2C3/C=C/C/C=C\CNC(=O)[C@@H]2CCCN2C1=O (stereo partly specified),-0.496
10,COC(=O)[C@@]1(Cc2ccccc2)[C@H]2c3cc(C(=O)N(C)C)n(Cc4c(CO)[nH]cc(C)c4=O)c3C[C@H]2CN1C(=O)c1ccccc1,-0.0355
11,COC(=O)CCCCCCC(=O)Nc1ccc(NC(=O)CCCC[P+](c2ccccc2)(c2ccccc2)c2ccccc2)cc1,-0.0924

# Test system: not listed separately
# Test: modulators of HCV replicon luciferase signal, primary screen, HCV replication inhibitor project, Huh7 cells, luciferase reporter (AID 1109);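 also: huh7 hepatoma cells harbouring a luciferase neomycin HCV replicon reporter; luciferase luminescence as measure of HCV replicon replication; test concentration not given here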
# Conditions: 48 h, higher = more signal
row,Compound,z-score
1,COc1ccc([Si](C)(C)[C@@H]2[C@@H](CC(=O)N3Cc4ccccc4C[C@H]3CO)O[C@]3(C(=O)N(C)c4ccccc43)[C@H]2C)cc1,-4.84
2,O=C(N1CCCCC1)[C@@]1(CCS(=O)(=O)c2ccccc2)COC(c2ccc(OCCCO)cc2)=N1,-0.98
3,O=C1NC(=O)C2C1C=CC(C(O)CCc1ccccc1)N2Nc1ccc(Cl)cc1Cl (stereo unspecified),-0.271
4,C=CCC(OC(C)=O)[C@@H]1[C@@H](N(Cc2cc3ccccc3o2)C(=O)c2ccc(-c3ccccc3)cc2)c2cc(OCCCO)ccc2N1C(=O)c1ccc2ccccc2c1 (stereo partly specified),-1.48
5,CCOC(=O)C[C@H]1[C@H](OC(=O)Cc2ccc3c(c2)OCO3)[C@@H](NC(=O)Cc2ccc(OC)cc2)c2cc(OCCCO)ccc2N1C(=O)c1ccc2ccccc2n1,-0.763
6,COC(=O)c1c2oc(c1C(=O)OC)C(=O)N(Cc1ccccc1)Cc1cn(nn1)C[C@H](Cc1ccccc1)NC(=O)N[C@H](CO)CC2,-0.533
7,NC(N)=NCCCn1cc(CNC(=O)[C@@H](N)Cc2ccccc2)nn1,-0.332
8,NC(=O)N1C(=O)C2C(C1=O)C1C=C(CCCO)C2C(c2cccs2)N1Cc1cccc(OC(F)(F)F)c1 (stereo unspecified),-0.933
9,CCOC(=O)C[C@H]1[C@H](OC(=O)c2cc3ccccc3oc2=O)[C@@H](NC(=O)Cc2ccc(OC)cc2)c2cc(OCCCO)ccc2N1C(=O)c1ccc2ccccc2n1,-0.664
10,COCCOC(=O)N1C(=O)[C@@]2(c3cc(C#CC4=CCCCC4)ccc31)[C@H](c1ccc(OCCO)cc1)N1[C@H](c3ccccc3)[C@H](c3ccccc3)OC(=O)[C@H]1[C@@H]2C(=O)NC[C@H](O)c1ccccc1,-1.88
11,COC(=O)c1nc2oc1CC[C@@H](CO)NC(=O)N(C)Cc1cnnn1C[C@H](Cc1ccccc1)NC2=O,-0.421
12,CN1C(=O)C2C=CC(C(O)COCc3ccccc3)N(N(c3ccccc3)c3ccccc3)C2C1=O (stereo unspecified),-1.4
13,COc1cc2c(cc1O)C(C)N(Cc1ccc([N+](=O)[O-])o1)CC2 (stereo unspecified),-0.616
14,C=CCOC(=O)[C@H]1[C@@H]2C(=O)O[C@@H](c3ccccc3)[C@@H](c3ccccc3)N2[C@@H](c2ccc(OCCOC(=O)[C@@H]3C[C@@H]4C(=O)N[C@@H](CCCCN(C)C)C(=O)N4[C@@H]3c3ccc(O)cc3)cc2)[C@]12C(=O)Nc1ccccc12,-2.88
15,CCOC(=O)C1=C[C@@H](c2ccccc2)N(S(=O)(=O)c2ccc(C)cc2)[C@H]1c1ccccc1Cl,-1.55
16,C[N+](C)(C)CCCCCCNC(=O)[C@H]1C[C@H]2C(=O)NCC(=O)N2[C@H]1c1ccc(O)cc1,1.4
17,COc1cc(CO)cc(I)c1O[C@H]1C=C(C(=O)NCCO)C[C@@H](NCc2ccc(F)cc2)[C@@H]1O,-4.07
18,COC1OC[C@]2(C)[C@H]3C4=C(CN2C(=O)OC(C)(C)C)[C@H](C)C(CO)C(CO)C4CC[C@@H]13 (stereo partly specified),-1.3

row,Compound,z-score
1,O=C1O[C@H](c2ccccc2)[C@H](c2ccccc2)N2[C@H]1[C@@H](C(=O)Nc1nc3ccccc3s1)[C@]1(C(=O)Nc3ccc(C#CCCO)cc31)[C@H]2c1ccc(O)cc1,-0.829
2,C=CCC(OC(C)=O)[C@@H]1[C@@H](N(Cc2cc3ccccc3o2)C(=O)Cc2ccc(F)cc2)c2cc(OCCCO)ccc2N1C(=O)c1ccc2ccccc2c1 (stereo partly specified),-1.18
3,OCCCC1=CC(c2ccc(CN3CCCC3)cc2)N(Cc2sc3ccccc3c2Cl)CC1 (stereo unspecified),-4.17
4,O=C1O[C@H](c2ccccc2)[C@H](c2ccccc2)N2[C@H]1[C@@H](C(=O)N1CCN(c3ncccn3)CC1)[C@]1(C(=O)Nc3ccc(C#CC4(O)CCCCCC4)cc31)[C@H]2c1ccc(OCCO)cc1,-1.58
5,O=C1C2C=CC(C(O)c3ccc(Br)cc3)N(Nc3ccccc3F)C2C(=O)N1c1ccccc1 (stereo unspecified),-0.445
6,COCCOC(=O)N1C(=O)[C@@]2(c3cc(C#CCC(C(=O)OC)C(=O)OC)ccc31)[C@H](C(=O)N1CCc3cc(OC)c(OC)cc3C1)[C@H]1C(=O)O[C@H](c3ccccc3)[C@H](c3ccccc3)N1[C@@H]2c1ccc(OCCO)cc1,-0.45
7,CC(CO)N1C(=O)[C@@H]2[C@H]3C(=O)OCC=C[C@H]3OC23C=CCN(CCN2CCOCC2)C(=O)[C@@H]13 (stereo partly specified),0.606
8,C=C(COC)C(=O)CC[C@@H](OC(=O)c1cccnc1)c1ccc(OCCO)cc1,-2.9
9,COC(=O)[C@@]1(Cc2ccc(OC)cc2)[C@H]2c3cc(C(=O)N4CCCC4)n(Cc4cccc5ccccc45)c3C[C@H]2CN1C(=O)c1ccccc1,-0.356
10,CC(C)(C)OC(=O)CC[C@@]1(C(=O)NCc2ccccc2)N=C(c2ccc(OCCCO)cc2)O[C@@H]1c1ccccc1N=[N+]=[N-],-0.339
11,C=CC[C@@]1(C(=O)N2CCOCC2)N=C(c2ccc(OCCCO)cc2)O[C@@H]1c1ccccc1CN=[N+]=[N-],-2.04
12,COC(=O)[C@@]1(Cc2ccc(F)cc2)[C@H]2c3cc(C(=O)N4CCCC4)n(CCc4ccc(O)c(O)c4)c3C[C@H]2CN1C(=O)c1ccccc1,-1.79
13,CCOC(=O)C[C@H]1[C@H](OC(=O)c2cc3ccccc3oc2=O)[C@@H](NC(=O)c2ccc(-c3ccccc3)cc2)c2cc(OCCCO)ccc2N1C(=O)c1ccc2ccccc2n1,-0.989
14,COc1ccc([Si](C)(C)[C@H]2[C@H](CCn3cc([C@H](O)c4ccccc4)nn3)O[C@@]3(C(=O)N(Cc4ccc(N5C(=O)c6cccc7cccc5c67)cc4)c4ccccc43)[C@@H]2C)cc1,-2.6
15,C[C@@H]1NC(=O)[C@@]23C(=O)N[C@@H](Cc4ccccc4)C2[C@H](C)[C@@]2(C)O[C@H]2C3/C=C/C/C=C\CNC(=O)[C@@H]2CCCN2C1=O (stereo partly specified),0.606
16,COC(=O)[C@@]1(Cc2ccccc2)[C@H]2c3cc(C(=O)N(C)C)n(Cc4c(CO)[nH]cc(C)c4=O)c3C[C@H]2CN1C(=O)c1ccccc1,-0.898
17,COC(=O)CCCCCCC(=O)Nc1ccc(NC(=O)CCCC[P+](c2ccccc2)(c2ccccc2)c2ccccc2)cc1,0.319
